Shown are actives, neighbours in structure and some others; about 0.65% of the full set was active somewhere.
SARS PLpro yeast-1 – inhibitors of SARS-CoV papain-like protease in yeast; S. cerevisiae expressing SARS-CoV PLpro, growth rescue; Potency, µM (top dose mostly 32.9 µM), for inactives: at the highest dose activity, positive = growth rescue, hits mostly activators; 0.19% of 330,000 active; AID 485353; also: potency is read from the fitted curve at half-maximal effect; 0% is about no effect; nearly all actives have a fitted effect of over 55% in size
AMA1 RON2 block – disrupts binding of P. falciparum AMA1 to RON2 | AlphaScreen AMA1-biotinylated RON2 peptide binding | Potency, µM (doses to about 58.2 µM), for inactives: top-dose activity change, negative = inhibition, hits mostly inhibitors | 0.2% of 360,000 active; active = well fitted inhibition curve with a large enough effect; inconclusive = small, poorly fitted or top-dose-only effect; inactive = no such curve, though single readings can be large or run the other way;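 also: potency is read from the fitted curve at half-maximal effect; 0% = vehicle wells and -100% = peptide control; nearly all actives have a fitted effect of over 45% in size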
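AMA1 (3D7) with his tag at 25 nM final met compounds first, then biotinylated RON2 peptide at 25 nM; detection used donor plus acceptor beads, 10 µg/mL apiece, read by AlphaScreen after 30 min at room temperature.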
NS1 function inh – influenza NS1 inhibition. Potency, µM (top dose mostly 46.1 µM), inactives show at the top dose activity, positive = more growth. 0.4% of 270,000 active; also: potency is read from the fitted curve at half-maximal effect; actives are rising curves; nearly all actives have a fitted effect of over 50% in size
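Growth recovery, yeast-based: influenza A NS1 expressed in S. cerevisiae causes slow growth, and suppressors are detected by OD600. The parent strain without NS1 is used as positive control.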
SARS PLpro yeast-2 – Rescues yeast growth by inhibiting SARS-CoV PLpro. shares compounds with SARS PLpro yeast-1. yeast expressing SARS-CoV PLpro, growth phenotype rescue. calls only. 19% of 1,000 active. AID 652038; call rule not given here
* hit, by the source's call. Unless noted, calls follow the shape of the full dose curve.

For COc1ccc(NC(=O)Nc2ccc3c(c2)C(=O)N([C@@H](C)CO)C[C@@H](C)[C@@H](CN(C)S(=O)(=O)c2cn(C)cn2)O3)cc1 the results were SARS PLpro yeast-1 0.7% and AMA1 RON2 block 2.5%.
COc1ccc(C(=O)N2CCN(S(=O)(=O)c3ccc(C)cc3C)CC2)cc1OC was read as SARS PLpro yeast-1 12.5%, AMA1 RON2 block -8.1% and NS1 function inh -48.4%.
`COc1ccc(/C=N\NC(=O)c2cc(O)c(O)c(O)c2)cc1CN1CCN(c2ccc(F)cc2)CC1` gave SARS PLpro yeast-1 12.6µM*, AMA1 RON2 block -17.6%, NS1 function inh inconclusive and SARS PLpro yeast-2 active.
Screening Brc1ccc(-c2csc(N3CCCCC3)n2)cc1 returned SARS PLpro yeast-1 -11.6%.
`O=C(Cc1ccc(Cl)cc1)Nc1ccccc1Sc1ccccc1` gave SARS PLpro yeast-1 -16.0%, AMA1 RON2 block 25.3% and NS1 function inh 1.9%.
`COc1ccc(CN2CCCC(CNC(=O)c3ccc(F)cc3)C2)c(C)c1C` (configuration not stated) gave SARS PLpro yeast-1 17.4%, AMA1 RON2 block 2.9% and NS1 function inh -2.4%.
NC(=O)N/N=C/c1ccc(N2CCOCC2)s1 was read as SARS PLpro yeast-1 2.3%, AMA1 RON2 block 22.0% and NS1 function inh 4.5%.
`O=C(Cc1ccccc1[N+](=O)[O-])NCc1ccc(Cl)cc1Cl` gave SARS PLpro yeast-1 inconclusive, AMA1 RON2 block 14.6%, NS1 function inh -16.1% and SARS PLpro yeast-2 inactive.
Screening Nc1nc(SCC(=O)Nc2ccc(C(F)(F)F)cc2)[nH]c(=O)c1NC(=O)c1ccc(F)c(F)c1 returned SARS PLpro yeast-1 -1.4%, AMA1 RON2 block -0.1% and NS1 function inh 11.2%.
`CCN(CC(=O)NCc1ccc(Cl)cc1)C(=O)CSc1ccc(Br)cc1` gave SARS PLpro yeast-1 -10.9%, AMA1 RON2 block 0.7% and NS1 function inh -109.9%.
Screening O=C(CC1SC(=Nc2cccc3ccccc23)N(Cc2ccccn2)C1=O)Nc1ccccc1Br (configuration not stated) returned SARS PLpro yeast-1 -5.4%, AMA1 RON2 block -1.0% and NS1 function inh 18.0%.
For Cc1ccc(S(=O)(=O)N(C)C)cc1NC(=O)COC(=O)CSc1ccccc1 the results were SARS PLpro yeast-1 2.5% and AMA1 RON2 block 16.8%.
For COC(=O)c1ccc(OC(=O)c2cccnc2)cc1 the results were SARS PLpro yeast-1 15.8µM*, AMA1 RON2 block 1.4%, NS1 function inh 7.1% and SARS PLpro yeast-2 inconclusive.
For CCOC(=O)c1cnn2c(N)c(C#N)cnc12 the results were SARS PLpro yeast-1 -0.5%, AMA1 RON2 block 4.5% and NS1 function inh -0.1%.
For CCS(=O)(=O)c1nc(S(=O)(=O)c2ccc(Cl)cc2)c(NCCOC)s1 the results were SARS PLpro yeast-1 13.1% and AMA1 RON2 block 7.6%.
CC1CCN(S(=O)(=O)N2CCCC(C(=O)NCc3ccccc3Cl)C2)CC1 (configuration not stated) was read as SARS PLpro yeast-1 5.9%, AMA1 RON2 block 9.5% and NS1 function inh -4.0%.
Screening COc1cccc2c(=O)c(C(=O)NCCc3ccccc3)c[nH]c12 returned AMA1 RON2 block 8.4%.
`CC1(C(=O)NS(=O)(=O)c2cccc(C#N)c2)CCN1C(=O)c1ccccc1` (configuration not stated) gave AMA1 RON2 block 6.7%.
Fc1ccc(Nc2nnc(C(F)(F)F)s2)cc1 was read as SARS PLpro yeast-1 -3.6%, AMA1 RON2 block -0.8% and NS1 function inh -10.4%.
For Cc1ccccc1C(=O)N1CCC(C(=O)Nc2ccc(S(=O)(=O)N3CCCCC3)cc2)CC1 the results were SARS PLpro yeast-1 3.2%, AMA1 RON2 block -10.0% and NS1 function inh -1.6%.
`CCN(NC(=O)C(O)(c1ccccc1)c1ccccc1)C(=O)c1ccccc1` gave SARS PLpro yeast-1 14.1µM*, AMA1 RON2 block 8.1%, NS1 function inh -1.7% and SARS PLpro yeast-2 inactive.
Screening Cc1cc(Cl)ccc1NC(=O)CN1C(=O)NC2(CCCc3ccccc32)C1=O (configuration not stated) returned SARS PLpro yeast-1 1.7% and AMA1 RON2 block -15.9%.
COc1cccc(CN(C)C(=O)CC2C(=O)NCCN2C2Cc3ccccc3C2)c1 (configuration not stated) was read as AMA1 RON2 block -4.3%, NS1 function inh -11.4% and SARS PLpro yeast-2 inactive.
Cn1c(=O)c2cc(NC(=O)Nc3cccnc3)ccc2n1Cc1cccc(C(F)(F)F)c1 was read as AMA1 RON2 block -0.2%.
Screening CCCC(=O)NC(C)c1nc(-c2ccc(C)cc2)no1 (configuration not stated) returned AMA1 RON2 block -1.9%.
For CCOC(=O)c1c[nH][nH]c1=O the results were SARS PLpro yeast-1 -0.5%, AMA1 RON2 block 3.4% and NS1 function inh 2.3%.
Screening CCc1ccccc1NC(=O)CN(C)C(=O)COC(=O)c1ccco1 returned SARS PLpro yeast-1 -6.8% and AMA1 RON2 block 0.2%.
